The list is not random: actives were taken first. Their share in the collection is about 19%.
LASV entry inh: Lassa virus entry inhibition; 300,000 tested, 1.2% active; AID 540256; Lassa virus pseudotype entry inhibition, cell reporter; Potency, µM (titrated, usually from 37.9 µM), for the others: at the top dose activity change, negative = inhibition, usual class: inhibitors; calls by dose curve; tested in HEK293 cells; note: potency is the fitted concentration of half-maximal effect; % is set by controls: 0 for no effect and ±100 for the full control effect; nearly all actives have a fitted effect of over 50% in size
MARV entry inh: blocks Marburg virus binding to or entry into cells; AID 540276; Marburg virus pseudotyped entry inhibition, cell reporter; 300,000 tested, 1.8% active; Potency, µM (series often up to 37.8 µM), without a hit: top-dose activity change, negative = inhibition, actives largely listed as inhibitors; calls by dose curve; tested in HEK293 cells; note: potency is the fitted concentration of half-maximal effect; % is set by controls: 0 for no effect and ±100 for the full control effect
Shiga inhibitor: blocks Shiga toxin action in Vero cells; 290,000 tested, 9.2% active; AID 2315; Vero cells, Shiga toxin protein synthesis inhibition reporter; inhibition, % at 38.7 µM; in the data active = inhibition mostly above about 28%, no sharp cut-off; inactive = mostly below about 43%; note: 0% is about no effect
Cycloheximide cs: counter-screen hit for Shiga toxin inhibitors, cycloheximide. cell reporter, cycloheximide protein synthesis inhibition counterscreen. max response, %. 300,000 tested, 12% active; in the data active = max response mostly above about 13%, no sharp cut-off; inactive = mostly below about 14%; note: read at 38.3 µM for the half of the compounds with a filed dose; 0% is about no effect
Pf growth 48h: P. falciparum growth inhibition at 48 hours (one generation) | Potency, µM (top dose mostly 28.7 µM), for inactives: top-dose activity change, negative = inhibition, most hits filed as inhibitors | P. falciparum luciferase growth in erythrocytes, 48 h | AID 504832 | 310,000 tested, 5.9% active; note: potency is the fitted concentration of half-maximal effect; % is set by controls: 0 for no effect and ±100 for the full control effect
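In quantitative HTS format, infected erythrocytes bearing luciferase-reporter parasites were treated for a single generation at 37 C. Luminescence after adding detection reagent served as the growth measure.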
Pf growth 96h: P. falciparum growth inhibition at 96 hours; AID 504834; 320,000 tested, 6.9% active; P. falciparum luciferase reporter growth, 96 h; Potency, µM (top dose mostly 28.7 µM), for inactives: at the top dose activity change, negative = inhibition, usual class: inhibitors; note: potency is the fitted concentration of half-maximal effect; % is set by controls: 0 for no effect and ±100 for the full control effect
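96 h incubation, 37 C, 5% CO2, of luciferase-reporter P. falciparum-infected RBCs (2% hematocrit, 0.05% parasitemia final) with test compounds; endpoint luminescence.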
* marks the source's active call; other numbers are inactive results; [ ] = another dose, or the depositor's remark. Unless noted, calls come from the whole dose curve; as a rule, active = well fitted inhibition curve with a large enough effect; inconclusive = small, poorly fitted or top-dose-only effect, or another doubt; inactive = no such curve, though single readings can be large or run the other way.

What do the screens show for `CCCc1nnc(NC(=O)c2cccnc2)s1`?
Shiga inhibitor: 15; Cycloheximide cs: 1; Pf growth 48h: 10%; Pf growth 96h: 19%

How did COc1ccccc1N(C)S(=O)(=O)c1ccc(C(=O)NC2CCCCC2)cc1 do in these assays?
LASV entry inh: 10µM*; MARV entry inh: -13%; Pf growth 48h: inconclusive; Pf growth 96h: inconclusive

Results for O=C(NC(=S)NCc1ccccc1)c1ccccc1 ?
LASV entry inh: inconclusive; MARV entry inh: -14%[46.1 µM]; Shiga inhibitor: 12; Cycloheximide cs: 6; Pf growth 48h: -2%; Pf growth 96h: 47%

What do the screens show for `O=C(Nc1ccc2[nH]ncc2c1)c1ccccc1`?
Shiga inhibitor: 25; Cycloheximide cs: 22*; Pf growth 48h: 130%; Pf growth 96h: 86%

Results for O=S(=O)(NCc1ccc(F)cc1)c1cccc(S(=O)(=O)N2CCOCC2)c1 ?
LASV entry inh: -9%; MARV entry inh: -4%; Shiga inhibitor: -4; Cycloheximide cs: -3; Pf growth 96h: -21%

Results for Cc1cnc(=O)[nH]c1SCC(=O)Nc1nccs1 ?
LASV entry inh: 3%; MARV entry inh: 6%; Pf growth 48h: -17%; Pf growth 96h: 16%

What do the screens show for `O=C1CNC(=O)/C1=C\N1CCN(C(c2ccccc2)c2ccccc2)CC1`?
LASV entry inh: -28%; MARV entry inh: inconclusive; Shiga inhibitor: -8; Cycloheximide cs: 2; Pf growth 48h: -19%; Pf growth 96h: 3.3µM*

What do the screens show for `CN(C)c1ccc(C2C3CCCc4ccccc4C3=NN2C)cc1` (centres undefined)?
Shiga inhibitor: 96*; Cycloheximide cs: 59*; Pf growth 48h: 23%; Pf growth 96h: 59%

What do the screens show for `COc1cc(/C=C2\SC(=Nc3ccccc3)NC2=O)cc(Cl)c1O`?
LASV entry inh: inconclusive; MARV entry inh: inconclusive; Shiga inhibitor: -12; Cycloheximide cs: 2; Pf growth 48h: 0%; Pf growth 96h: 6.6µM*

What do the screens show for `COCC(C)NC(=O)COCc1cc(-c2ccc3c(c2)OCO3)on1` (centres undefined)?
Shiga inhibitor: -6; Cycloheximide cs: -3; Pf growth 48h: -9%; Pf growth 96h: 0%

How did Nc1nnc(/C=C/c2ccccc2)s1 do in these assays?
LASV entry inh: 11%; MARV entry inh: -1%[46.1 µM]; Shiga inhibitor: 37*; Cycloheximide cs: 44*; Pf growth 48h: 70%; Pf growth 96h: -11%

What do the screens show for `Cn1c(SCc2nc3ccccc3[nH]2)nnc1-c1cnccn1`?
LASV entry inh: 16%; MARV entry inh: 13%; Shiga inhibitor: 43; Cycloheximide cs: 27; Pf growth 48h: 6%

How did CCCCn1c(NCc2ccc(N(C)C)cc2)nc2ccccc21 do in these assays?
LASV entry inh: 27%[46.1 µM]; MARV entry inh: inconclusive; Shiga inhibitor: 27; Cycloheximide cs: 7; Pf growth 48h: inconclusive; Pf growth 96h: 11%

Results for O=C(CSc1ncn[nH]1)Nc1ccccc1C(=O)O ?
LASV entry inh: 1%; MARV entry inh: 10%; Shiga inhibitor: -14; Cycloheximide cs: -3; Pf growth 48h: 10%; Pf growth 96h: 2.9µM*

How did Cc1ccc(C)c2[nH]c(=O)c(C(c3nnnn3C(C)(C)C)N3CC=C(c4ccc(F)cc4)CC3)cc12 (centres undefined) do in these assays?
LASV entry inh: -2%; MARV entry inh: -9%; Shiga inhibitor: -15; Cycloheximide cs: -3; Pf growth 48h: 2.1µM*; Pf growth 96h: inconclusive

How did CNc1nc(-c2ccc3c(c2)CCN3C(=O)CC(C)(C)C)c(C)s1 do in these assays?
Shiga inhibitor: -2; Cycloheximide cs: 7; Pf growth 48h: 22%; Pf growth 96h: 14%

Results for O=C(COc1ccccc1F)NNC(=O)Cn1c(=O)cnc2ccccc21 ?
Pf growth 48h: -2%; Pf growth 96h: -30%

How did Cc1ccc2nc3cc([N+](=O)[O-])cc([N+](=O)[O-])c3cc2c1 do in these assays?
Shiga inhibitor: 134*; Cycloheximide cs: 68*; Pf growth 48h: inconclusive; Pf growth 96h: inconclusive

How did COc1ccc(/C=C/c2nc(-c3ccccc3O)n[nH]2)cc1OC do in these assays?
LASV entry inh: 2%; MARV entry inh: -2%; Shiga inhibitor: 23*; Cycloheximide cs: 20*; Pf growth 48h: 48%; Pf growth 96h: inconclusive

What do the screens show for `Cc1ccnc(NC(=S)NC(=O)/C=C/c2ccccc2)c1`?
LASV entry inh: 21%; MARV entry inh: 4%; Shiga inhibitor: 61*; Cycloheximide cs: 32*; Pf growth 48h: 52%; Pf growth 96h: 30%

Results for CC1(C(=O)O)C2CCC(O2)C1(C)C(=O)O (centres undefined) ?
LASV entry inh: 3.3µM*; MARV entry inh: 4.1µM*

How did CCOC(=O)c1ccc(CC2SC(N)=NC2=O)cc1 (centres undefined) do in these assays?
LASV entry inh: inconclusive; MARV entry inh: 6%[46.1 µM]; Shiga inhibitor: -5; Cycloheximide cs: 6; Pf growth 48h: -10%; Pf growth 96h: 8%

How did CC1CC(C)CN(S(=O)(=O)c2ccc3c(c2)CC(C)N3C(=O)C2CCC2)C1 (centres undefined) do in these assays?
Shiga inhibitor: -2; Cycloheximide cs: 1; Pf growth 48h: 10µM*; Pf growth 96h: inconclusive

How did CN(C)CCNC(NC(=O)c1cccs1)C(Cl)(Cl)Cl (centres undefined) do in these assays?
LASV entry inh: 3%; MARV entry inh: 20%; Shiga inhibitor: -6; Cycloheximide cs: 3; Pf growth 48h: -4%; Pf growth 96h: inconclusive

Results for COCCCN1CC(=O)N2C(c3cccc(C)c3)c3[nH]c4ccccc4c3C[C@H]2C1=O (some centres undefined) ?
LASV entry inh: 5%; MARV entry inh: -10%[46.1 µM]; Shiga inhibitor: -2; Cycloheximide cs: -6; Pf growth 48h: 9.3µM*; Pf growth 96h: inconclusive

How did Clc1ccccc1CNc1nc2ccccc2c2nc(-c3cccnc3)nn12 do in these assays?
MARV entry inh: -4%[46.1 µM]

What do the screens show for `Cc1cc(Br)ccc1NC(=S)NCCc1ccccc1`?
LASV entry inh: inconclusive; MARV entry inh: -25%[46.1 µM]; Shiga inhibitor: 6; Cycloheximide cs: 10; Pf growth 48h: -32%; Pf growth 96h: 12µM*

What do the screens show for `CCOc1ccc(C(=O)CCc2nc3ccccc3s2)cc1`?
LASV entry inh: inconclusive; MARV entry inh: -5%; Shiga inhibitor: 62*; Cycloheximide cs: 22*; Pf growth 48h: 19%; Pf growth 96h: 50%

What do the screens show for `O=C(Nc1ccc2c(c1)OCO2)c1cc(Cl)ccn1`?
LASV entry inh: inconclusive; MARV entry inh: inconclusive; Pf growth 48h: 89%; Pf growth 96h: 20%

Bioassay records from PubChem BioAssay.
